Experimental data as given in PubChem BioAssay AID1159580 (chemical genetic matrix, 2015).
Out of some 5,500 compounds screened, about 2,000 (36%) were called active. Roughly 18% stayed inconclusive and do not appear here. Cut-off read from the data, not from the text of the source: active = normalized growth mostly below about 0.91 (no sharp cut-off); inconclusive = no clear call, values can overlap the other calls; inactive = mostly above about 0.92. The list shows a part of the results.

Assay: chemical genetic growth profiling, strain panel (AID 1159580);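 note: tested at 20 µM; growth read once vehicle control cultures reached saturation at 30 °C; 1 = growth at the plate median or of vehicle wells; lower values mean less growth of the strain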
Conditions: S. cerevisiae deletion strains, growth OD

Measured: normalized growth

CC(C)(O)C#Cc1ccc(/C=N\Nc2ccccc2)cc1
active: locus YER123W, strain YCK3, hits give low values 0.569 | locus YFR019W, strain FAB1, hits give low values 0.589 | locus YGR092W, strain DBF2, hits give low values 0.13 | locus YHR030C, strain SLT2, hits give low values 0.507 | locus YJL095W, strain BCK1, hits give low values 0.497 | locus YJR066W, strain TOR1 (second series), hits give low values 0.557 | locus YKL048C, strain ELM1, hits give low values 0.756 | locus YLR113W, strain HOG1, hits give low values 0.718 | locus YML070W, strain DAK1, hits give low values 0.556 | locus YNL307C, strain MCK1 (second series), hits give low values 0.41 | locus YOL136C, strain PFK27, hits give low values 0.614 | locus YOR061W, strain CKA2, hits give low values 0.366 | locus YOR231W, strain MKK1, hits give low values 0.551 | locus YPL153C, strain RAD53, hits give low values 0.565 | locus YPL204W, strain HRR25, hits give low values 0.602 | locus YPL256C, strain CLN2, hits give low values 0.766
inactive: locus YAR019C, strain CDC15, hits give low values 0.966 | locus YBL105C, strain PKC1, hits give low values 0.963 | locus YBR135W, strain CKS1, hits give low values 0.952 | locus YBR136W, strain MEC1, hits give low values 0.954 | locus YBR160W, strain CDC28, hits give low values 0.954 | locus YDL017W, strain CDC7, hits give low values 0.961 | locus YDL028C, strain MPS1, hits give low values 0.952 | locus YDL101C, strain DUN1, hits give low values 0.954 | locus YDL108W, strain KIN28, hits give low values 0.965 | locus YDL132W, strain cdc53, hits give low values 0.949 | locus YDL214C, strain PRR2, hits give low values 0.822 | locus YDR052C, strain DBF4, hits give low values 0.955 | locus YDR054C, strain cdc34, hits give low values 0.957 | locus YDR226W, strain ADK1, hits give low values 0.968 | locus YDR477W, strain SNF1, hits give low values 0.767 | locus YER133W, strain GLC7, hits give low values 0.799 | locus YFL009W, strain cdc4, hits give low values 0.948 | locus YFL029C, strain CAK1, hits give low values 0.957 | locus YFR003C, strain YPI1, hits give low values 0.957 | locus YFR028C, strain CDC14, hits give low values 0.965 | locus YGR040W, strain KSS1, hits give low values 0.784 | locus YGR052W, strain FMP48, hits give low values 0.716 | locus YHR079C, strain IRE1, hits give low values 0.585 | locus YHR082C, strain KSP1, hits give low values 0.795 | locus YHR205W, strain SCH9, hits give low values 0.88 | locus YIL147C, strain SLN1, hits give low values 0.954 | locus YJL128C, strain PBS2, hits give low values 0.995 | locus YJR016C, strain ILV3, hits give low values 0.948 | locus YJR066W, strain TOR1, hits give low values 0.644 | locus YKL101W, strain HSL1, hits give low values 0.78 | locus YKL193C, strain SDS22, hits give low values 0.954 | locus YKL203C, strain TOR2, hits give low values 0.831 | locus YLR133W, strain CKI1, hits give low values 0.798 | locus YMR001C, strain CDC5, hits give low values 0.96 | locus YMR205C, strain PFK2 (second series), hits give low values 0.872 | locus YMR277W, strain FCP1, hits give low values 0.963 | locus YNL006W, strain LST8, hits give low values 0.954 | locus YNL020C, strain ARK1, hits give low values 0.811 | locus YNL161W, strain CBK1, hits give low values 0.954 | locus YNL183C, strain NPR1, hits give low values 0.735 | locus YNL207W, strain RIO2, hits give low values 0.958 | locus YNL222W, strain SSU72, hits give low values 0.953 | locus YOL078W, strain AVO1, hits give low values 0.952 | locus YOR119C, strain RIO1, hits give low values 0.799 | locus YOR329C, strain SCD5, hits give low values 0.955 | locus YPL031C, strain PHO85, hits give low values 0.686 | locus YPL209C, strain IPL1, hits give low values 0.959 | locus YPR025C, strain CCL1, hits give low values 0.948 | locus YPR106W, strain ISR1, hits give low values 0.974 | locus YPR111W, strain DBF20, hits give low values 0.968 | strain NNK1, hits give low values 0.979 | strain TSCII, hits give low values 0.951

CN(C)CCCO[C@@H]1[C@H]2OC(C)(C)O[C@H]2O[C@@H]1C(O)CO (stereo not given in full)
inactive: locus YAL040C, strain CLN3, hits give low values 1 | locus YCL061C, strain MRC1 (second series), hits give low values 1 | locus YDR150W, strain NUM1, hits give low values 1 | locus YDR363W, strain ESC2, hits give low values 1 | locus YER002W, strain NOP16, hits give low values 1.02 | locus YGR078C, strain PAC10, hits give low values 1.01 | locus YJR075W, strain HOC1, hits give low values 1.01 | locus YNL175C, strain NOP13, hits give low values 1.01 | locus YNL197C, strain WHI3, hits give low values 1.03 | locus YNL224C, strain SQS1, hits give low values 1 | locus YOR083W, strain WHI5 (second series), hits give low values 1.01 | locus YPL241C, strain CIN2, hits give low values 1.01
